We go through 16 compounds from PubChem BioAssay (NCATS).

Experiment [1] is described as follows: qHTS drug screen for cell cycle checkpoint inhibitors in PARPi-resistant BRCA-mutant ovarian cancer cell lines. (AID 1963452; calls by dose curve). The conditions noted are these: PEO1/OlaR viability, CellTiter-Glo luminescence, 96 h, stronger effect = lower value. The method in brief: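 PEO1, PEO4 and PEO1/OlaR ovarian cancer cells, 600 per well, exposed 96 h at 37C to a dilution series. Viability read by CellTiter-Glo luminescence, normalized to DMSO and empty wells; activity summarized as Z-AUC.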
For orientation: qHTS replaces the single test concentration by a dilution series.

Experiment [2] deals with Cytochrome P450 2C19 (Homo sapiens) (UniProt P33261). The experiment is described as follows: qHTS for inhibitors of CYP2C19 against the NCATS DSHEA and TCM libraries (AID 1919974).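 Further: luminescence from luciferin released by CYP2C19 oxidation of a pro-luciferin substrate; potency means the concentration at half of the fitted maximal effect.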 The conditions noted are these: CYP2C19 enzyme inhibition, luminescence qHTS; series mostly up to 18.8 µM. The method in brief:
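Concentration-response screening with isoform-matched pro-luciferin substrates. The CYP reaction was initiated by NADPH regenerating solution and ran 30-45 min in darkness at room temperature.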

Experiment [3] is described as follows: KB-3-1 P-gp reporter qHTS against the NCATS DSHEA and TCM libraries (AID 1919975). Further: 0% is about no effect. The conditions noted are these: KB-3-1 parental cells, CellTiter-Glo luminescence viability, 72 h; series mostly up to 14.4 µM. In a few lines:
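Parental KB-3-1 human cervical adenocarcinoma cells (500 cells/well, DMEM + 10% FBS) were treated with substances for ~72 h at 37C; viability was read by CellTiter-Glo luminescence.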

Experiment [4] has as its target Cytochrome P450 1A2 (Homo sapiens) (UniProt P05177). The experiment is described as follows: qHTS for inhibitors of CYPIA2 against the NCATS DSHEA and TCM libraries (AID 1919976). Further: potency means the concentration at half of the fitted maximal effect. The note with it: recombinant CYP1A2 enzyme activity, luminescence; series mostly up to 20.3 µM. In a few lines:
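Enzyme and pro-luciferin substrate, or substrate alone as no-enzyme background, are pre-incubated with test samples for 15 min at room temperature. NADPH regeneration system (1x final) initiates a 30-45 min dark reaction; luciferase detection reagent follows before luminescence reading.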

Experiment [5] is described as follows: qHTS Counterscreen for compound interference against the NCATS DSHEA and TCM libraries (AID 1919978). Further: % of control where 0% means no effect. The note with it: firefly luciferase detection reagent interference, luminescence. In a few lines:
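D-luciferin (1 uM final) or 100 mM potassium phosphate buffer alone was preincubated 15 min at RT with compounds (19.5 nM to 39.8 uM final). Luciferin detection reagent was then added and luminescence read after 30 min at RT.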

Experiment [6] in a line: Dual reporter qHTS for agonist of Pregnane X Receptor (hPXR) against the NCATS DSHEA and TCM libraries: Fluorescence readout (AID 1920058). Further: 0% is about no effect. The note with it: PXR dual reporter cells; series mostly up to 22 µM. The method in brief: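 Cells were plated at 2000 per well and allowed to attach for 5 h. Test substances were pinned in and incubated roughly 24 h. CellTiter-Fluor was then added and fluorescence measured after 1 h.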

Experiment [7] concerns the target Nuclear receptor subfamily 1 group I member 2 (Homo sapiens) (UniProt O75469). The experiment is described as follows: Dual reporter qHTS for agonist of Pregnane X Receptor (hPXR) against the NCATS DSHEA and TCM libraries: Luminescence readout (AID 1920059). Further: 0% is about no effect. The conditions noted are these: hPXR dual reporter cells, luciferase luminescence agonist; series mostly up to 22 µM. The method in brief: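 hPXR-LucHepG2 cells in phenol red-free DMEM with 5% charcoal-stripped FBS, 2000 cells/well, attached 5 h, then exposed 24 h at 37C to compounds; rifampicin as positive agonist control (2.8 nM–92 uM). Luciferase luminescence read.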

Experiment [8] has the same target. As to the kind of experiment: Dual reporter qHTS for antagonist of Pregnane X Receptor (hPXR) against the NCATS DSHEA and TCM libraries: Luminescence Readout (AID 1920060). Further: 0% is about no effect. The conditions noted are these: hPXR dual reporter cells, luciferase luminescence, antagonist mode; series mostly up to 22 µM. In a few lines: (§1)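 Rifampicin-stimulated (2 uM final) hPXR-luciferase HepG2 cells were treated for 24 h with DSNP/TCM substances. Viability came from CellTiter-Fluor fluorescence, reporter activity from ONE-Glo luminescence.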

Experiment [9] in a line: Dual reporter qHTS for antagonist of Pregnane X Receptor (hPXR) against the NCATS DSHEA and TCM libraries: Fluorescence Readout (AID 1920061). Further: 0% is about no effect. The note with it: PXR dual reporter cells, antagonist mode; series mostly up to 22 µM. In a few lines: as §1
Where [10] appears, read: measured here: PEO1 parental Z-AUC.

Records with an inconclusive call do not appear. Calls of active or inactive are those of the source. Unless noted, the call rests on the fitted dose curve; in most records, active means well fitted curve in the direction sought with a large enough effect; inconclusive means small, poorly fitted or top-dose-only effect, or another doubt; inactive means no such curve, though single readings can be large; an effect the other way counts as inactive or inconclusive.

Nuclear receptor subfamily 1 group I member 2 (Homo sapiens), sequence (O75469 whole entry, looked up): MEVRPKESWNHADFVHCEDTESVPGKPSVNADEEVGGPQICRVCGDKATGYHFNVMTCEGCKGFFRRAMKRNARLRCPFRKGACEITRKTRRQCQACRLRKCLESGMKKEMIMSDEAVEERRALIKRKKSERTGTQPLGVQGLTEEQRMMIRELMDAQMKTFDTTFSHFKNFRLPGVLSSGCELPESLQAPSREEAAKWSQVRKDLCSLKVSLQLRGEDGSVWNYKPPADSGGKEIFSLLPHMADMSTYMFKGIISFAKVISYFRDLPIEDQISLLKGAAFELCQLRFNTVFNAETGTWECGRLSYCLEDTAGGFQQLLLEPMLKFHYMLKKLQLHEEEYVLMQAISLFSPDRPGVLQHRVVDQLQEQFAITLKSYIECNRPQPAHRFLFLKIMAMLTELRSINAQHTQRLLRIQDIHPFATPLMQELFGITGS
Cytochrome P450 2C19 (Homo sapiens), sequence (P33261 whole entry, looked up, canonical isoform): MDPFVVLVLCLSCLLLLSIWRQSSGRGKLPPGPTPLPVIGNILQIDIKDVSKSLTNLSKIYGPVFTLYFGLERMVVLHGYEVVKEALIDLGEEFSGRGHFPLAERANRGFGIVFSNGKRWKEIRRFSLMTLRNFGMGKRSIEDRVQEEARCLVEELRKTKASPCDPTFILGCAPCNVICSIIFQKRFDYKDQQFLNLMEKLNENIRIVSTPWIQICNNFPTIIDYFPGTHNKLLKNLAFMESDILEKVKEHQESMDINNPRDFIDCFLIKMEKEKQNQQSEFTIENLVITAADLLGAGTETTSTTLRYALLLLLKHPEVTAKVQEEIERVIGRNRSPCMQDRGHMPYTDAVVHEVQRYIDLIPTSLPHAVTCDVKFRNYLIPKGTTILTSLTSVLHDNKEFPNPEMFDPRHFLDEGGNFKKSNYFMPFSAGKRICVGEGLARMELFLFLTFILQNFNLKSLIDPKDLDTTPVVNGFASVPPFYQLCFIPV
Cytochrome P450 1A2 (Homo sapiens), sequence (P05177 whole entry, looked up): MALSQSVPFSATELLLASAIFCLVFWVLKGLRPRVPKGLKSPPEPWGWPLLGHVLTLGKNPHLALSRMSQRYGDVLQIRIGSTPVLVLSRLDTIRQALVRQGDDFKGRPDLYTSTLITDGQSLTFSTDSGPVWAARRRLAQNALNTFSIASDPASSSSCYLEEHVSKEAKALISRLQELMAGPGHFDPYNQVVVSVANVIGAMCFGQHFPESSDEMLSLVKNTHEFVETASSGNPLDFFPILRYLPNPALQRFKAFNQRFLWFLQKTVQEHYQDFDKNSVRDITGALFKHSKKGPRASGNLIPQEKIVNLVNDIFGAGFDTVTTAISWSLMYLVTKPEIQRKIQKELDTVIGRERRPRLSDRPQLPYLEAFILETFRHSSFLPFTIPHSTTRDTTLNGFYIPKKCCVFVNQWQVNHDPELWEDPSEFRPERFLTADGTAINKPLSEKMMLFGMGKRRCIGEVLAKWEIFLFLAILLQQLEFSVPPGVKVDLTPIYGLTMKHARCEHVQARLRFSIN

Take `CN(C)C/C=C/C(=O)Nc1cccc(C(=O)Nc2cccc(Nc3ncc(Cl)c(-c4c[nH]c5ccccc45)n3)c2)c1`: the Z-AUC in experiment [1] was -1.57 (inactive); in experiment [1] (setting [10]) it was -1.76; in [1] (measured here: PEO4 Z-AUC), -1.32.
As for `C[C@@]12CC[C@@H]3[C@@](CC[C@H]4[C@@]3(C)CCC[C@@]4(C)C(=O)O)(CC1=O)C2`, in [2], the Potency was 14.1 µM (active). Moreover, the outcome in experiment [3], in [6], in experiment [7], in experiment [8] and in [9] was inactive. Further, the Potency entry in experiment [4] is “inactive”. In addition, in experiment [5], the max response is 0.713% (inactive).
Consider `CCN1CCN(Cc2ccc(NC(=O)c3ccc(C)c(NC(=O)c4cncc(-c5cccs5)c4)c3)cc2C(F)(F)F)CC1`, for which the Z-AUC in [1] was -1.84 (inactive); in experiment [1] (setting [10]), -1.46; in experiment [1] (measured here: PEO4 Z-AUC) it was -0.887.
Take `CC(C)=CCC[C@](C)(O[C@@H]1O[C@H](CO[C@@H]2O[C@H](CO)[C@@H](O)[C@H](O)[C@H]2O)[C@@H](O)[C@H](O)[C@H]1O)C1CC[C@]2(C)[C@@H]1[C@H](O)CC1[C@@]3(C)CC[C@H](O[C@@H]4O[C@H](CO)[C@@H](O)[C@H](O)[C@H]4O[C@@H]4O[C@H](CO)[C@@H](O)[C@H](O)[C@H]4O)C(C)(C)[C@@H]3CC[C@]12C` (some centres not stated): the Potency in experiment [2] is 1 µM (active). Also, the result in [3], in [6], in experiment [7], in experiment [8] and in experiment [9] was inactive. In addition, in [5], the max response is -2.77% (inactive).
Consider `CC(C)=CCC(O)/C(C)=C/CO[C@@H]1O[C@H](CO)[C@@H](O)[C@H](O)[C@H]1O` (some centres not stated), for which the Potency in experiment [2] was 2.51 µM (active); in experiment [4] it was 3.55 µM (active). Moreover, the outcome in [3], in experiment [6], in [7], in experiment [8] and in experiment [9] was inactive. Moreover, the max response in experiment [5] is -4.77% (inactive).
Consider `CCOc1cc2ncc(C#N)c(Nc3ccc(F)c(Cl)c3)c2cc1NC(=O)/C=C/CN(C)C`, for which the Z-AUC was -0.44 (inactive) in [1], -0.362 in experiment [1] (setting [10]) and -0.838 in experiment [1] (measured here: PEO4 Z-AUC).
On the same counts, the results for `CCCCc1nc2cc(/C=C/C(=O)NO)ccc2n1CCN(CC)CC` are 0.0461 (inactive), -0.0677 and -0.293.
Turning to `CNC(=O)c1cccc(-c2ccc3c(N4CCOC[C@@H]4C)nc(N4CCOC[C@@H]4C)nc3n2)c1`, the Z-AUC in experiment [1] was -1.02 (inactive); in experiment [1] (setting [10]) it was -0.895; in [1] (measured here: PEO4 Z-AUC), -0.994.
For `Nc1ccc(/C=C/C(=O)NCc2cc3cc(-c4ccc(C(=O)N5CCC(F)(F)CC5)cc4)cc(-c4ccc(F)cc4)c3o2)cn1`, the Z-AUC was -0.388 (inactive) in experiment [1], -0.891 in [1] (setting [10]) and -0.788 in experiment [1] (measured here: PEO4 Z-AUC).
On the same counts, the results for `COC(=O)N(C)c1c(N)nc(-c2nn(Cc3ccccc3F)c3ncccc23)nc1N` are 0.294 (inactive), 0.888 and 0.894.
On the same counts, the results for `Cc1cc(C)c(CNC(=O)c2cc(-c3ccc(CN4CCOCC4)cc3)cc3c2cnn3C2CCCC2)c(=O)[nH]1` are 0.564 (inactive), -0.591 and 0.1.
Take `Cc1ccc(NC(=O)Nc2cc(C(F)(F)F)ccc2F)cc1Nc1ccc2c(c1)NC(=O)/C2=C\c1ccc[nH]1`: the Z-AUC in experiment [1] was 0.377 (inactive); in experiment [1] (setting [10]), 0.106; in experiment [1] (measured here: PEO4 Z-AUC), 0.2.
For `O=C(O)c1ccc(CN2CCC(CN[C@@H]3C[C@H]3c3ccccc3)CC2)cc1`, the Z-AUC in experiment [1] is -0.0301 (inactive); in [1] (setting [10]), 1.03; in [1] (measured here: PEO4 Z-AUC) it was 0.899.
For `CCN1CCN(Cc2ccc(NC(=O)c3ccc(C)c(/C=C/c4cnc5[nH]ccc5c4OC)c3)cc2C(F)(F)F)CC1`, the Z-AUC is -1.16 (inactive) in experiment [1], -1.48 in [1] (setting [10]) and -1.42 in experiment [1] (measured here: PEO4 Z-AUC).
Take `c1cn2cc(-c3ccc4cn[nH]c4c3)nc(Nc3ccc(N4CCOCC4)cc3)c2n1`: the Z-AUC was -0.306 (inactive) in experiment [1], -0.0182 in experiment [1] (setting [10]) and 0.447 in experiment [1] (measured here: PEO4 Z-AUC).
Take `CN[C@@H]1[C@H](O[C@H]2[C@H](O[C@@H]3[C@@H](O)[C@H](O)[C@@H](N=C(N)N)[C@H](O)[C@H]3N=C(N)N)O[C@@H](C)[C@]2(O)C=O)O[C@@H](CO)[C@H](O)[C@H]1O`: the Z-AUC in [1] was 1.52 (inactive); in experiment [1] (setting [10]) it was 0.947; in experiment [1] (measured here: PEO4 Z-AUC), 1.26.
